Among the data in the supplement of paper PMC8007513 are growth yield values, retold here.

Where a name gives a salt, the structure may show the parent alone. ± gives the standard error. Among all 1,300 compounds or so, about 130 (10%) showed an effect of 50% or more. This excerpt belongs to a sample that is enriched for strong results.

In this assay the test system is Trichoderma virens ATCC 9645. The assay can be described thus: growth yield (OD600) with compound + IPBC relative to untreated control; higher = less growth inhibition. Particulars: compound concentration: 100 uM, IPBC concentration: 200 ng/ml. In short, it runs like this:
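For each 96-well plate, 100 μl aliquots were prepared with Trichoderma virens ATCC 9645 spores suspended at 15,000 spores ml^−1 in potato dextrose broth. The spores had been harvested from potato dextrose agar plates after 7 days. Library compounds were present at 100 μM final, some wells also receiving a biocide at 200 ng ml^−1, and plates were grown at 30 °C with OD600 read on a BioTek EL800 at 40 h and 72 h. Reported growth, relative to the control lacking both agents, is the mean of duplicate screens.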

As to `CC(=O)NCCCS(=O)(=O)O` [Acamprosate calcium] + CCCCNC(=O)OCC#CI [3-iodo-2-propynyl butylcarbamate (IPBC)], the growth yield is, setting by setting: (40 h) 102.9 ± 0.32%; (72 h) 94.3 ± 2.4%.
For the compound `CCCCC(=O)O[C@H]1CC[C@H]2[C@@H]3CCc4cc(O)ccc4[C@H]3CC[C@]12C` [Estradiol Valerate] + CCCCNC(=O)OCC#CI [3-iodo-2-propynyl butylcarbamate (IPBC)], the growth yield runs as follows: (40 h) 92.29 ± 0.48%; (72 h) 92.2 ± 2.4%.
As to `O=C1O[C@H]([C@@H](O)CO)C(O)=C1O` [Ascorbic acid] + CCCCNC(=O)OCC#CI [3-iodo-2-propynyl butylcarbamate (IPBC)], the growth yield (40 h) was found to be 92.1 ± 0.95% and the growth yield (72 h) turned out to be 96.28 ± 0.63%.
Regarding `CN[C@@H]1[C@@H](O)[C@@H](O[C@@H]2[C@@H](O)[C@H](O[C@H]3OC(CN)=CC[C@H]3N)[C@@H](N)C[C@H]2N)OC[C@]1(C)O` [Sisomicin sulfate] + CCCCNC(=O)OCC#CI [3-iodo-2-propynyl butylcarbamate (IPBC)], the growth yield by setting is: (40 h) 85.6 ± 3.6%; (72 h) 91.9 ± 3.6%.
For the compound `Cc1ccccc1OCC(O)CO` (stereo not given) [Mephenesin] + CCCCNC(=O)OCC#CI [3-iodo-2-propynyl butylcarbamate (IPBC)], the growth yield runs as follows: (40 h) 93.7 ± 2.9%; (72 h) 99 ± 0.63%.
For `CNCC(O)c1ccc(O)cc1` (racemic) [(+,-)-Synephrine] + CCCCNC(=O)OCC#CI [3-iodo-2-propynyl butylcarbamate (IPBC)], the growth yield is, setting by setting: (40 h) 81.3 ± 3.8%; (72 h) 93.8 ± 6.3%.
For `NC(=O)C[S+]([O-])C(c1ccccc1)c1ccccc1` (stereo not given) [Modafinil] + CCCCNC(=O)OCC#CI [3-iodo-2-propynyl butylcarbamate (IPBC)] the same measures were 82 ± 3.5% and 93.5 ± 2.9%.
The matching figures for `C[C@]12C=CC(=O)C=C1CC[C@@H]1[C@@H]2C(=O)C[C@@]2(C)[C@H]1CC[C@]2(O)C(=O)CO` [Prednisone] + CCCCNC(=O)OCC#CI [3-iodo-2-propynyl butylcarbamate (IPBC)]: 90.9 ± 1.9% and 91.5 ± 1.3%.
For `CCCC(C)C1(CC)C(=O)NC(=O)NC1=O` (stereo not given) [Pentobarbital] + CCCCNC(=O)OCC#CI [3-iodo-2-propynyl butylcarbamate (IPBC)] the same measures were 87.4 ± 2.9% and 94.2 ± 2.7%.
Turning to `C/C=C(/C(=C/C)c1ccc(O)cc1)c1ccc(O)cc1` [Dienestrol] + CCCCNC(=O)OCC#CI [3-iodo-2-propynyl butylcarbamate (IPBC)], the growth yield stood at 94.8 ± 3.3% (40 h) and 93.8 ± 2.3% (72 h).
Turning to `CCC(C)(CN(C)C)OC(=O)c1ccccc1` (stereo not given) [Amyleine hydrochloride] + CCCCNC(=O)OCC#CI [3-iodo-2-propynyl butylcarbamate (IPBC)], the growth yield is 88 ± 1.3% (40 h) and 92 ± 2% (72 h).
The matching figures for `COc1ccc(Cl)cc1C(=O)NCCc1ccc(S(=O)(=O)NC(=O)NC2CCCCC2)cc1` [Glibenclamide] + CCCCNC(=O)OCC#CI [3-iodo-2-propynyl butylcarbamate (IPBC)]: 101 ± 6.8% and 108 ± 5.5%.
`Clc1ccc(C(Cn2ccnc2)OCc2csc3c(Cl)cccc23)c(Cl)c1` (stereo not given) [Sertaconazole nitrate] + CCCCNC(=O)OCC#CI [3-iodo-2-propynyl butylcarbamate (IPBC)]: the growth yield reads like this: (40 h) 3.97 ± 0.16%; (72 h) 3.57 ± 0.42%.
As for `CCOc1ccc2c(c1)C(C)=CC(C)(C)N2` [Ethoxyquin] + CCCCNC(=O)OCC#CI [3-iodo-2-propynyl butylcarbamate (IPBC)], the growth yield runs as follows: (40 h) 98.3 ± 17%; (72 h) 98.9 ± 12%.
The matching figures for `CCc1c(C)[nH]c2c1C(=O)C(CN1CCOCC1)CC2` (stereo not given) [Molindone hydrochloride] + CCCCNC(=O)OCC#CI [3-iodo-2-propynyl butylcarbamate (IPBC)]: 102 ± 13% and 101 ± 8.9%.
Consider `CO[C@@H]1[C@@H](OC(N)=O)[C@@H](O)[C@H](Oc2ccc3c(O)c(NC(=O)c4ccc(O)c(CC=C(C)C)c4)c(=O)oc3c2C)OC1(C)C` [Novobiocin sodium salt] + CCCCNC(=O)OCC#CI [3-iodo-2-propynyl butylcarbamate (IPBC)], for which the growth yield reads like this: (40 h) 91.7 ± 12%; (72 h) 115 ± 14%.
The matching figures for `N#Cc1ccc(C(c2ccc(C#N)cc2)n2cncn2)cc1` [Letrozole] + CCCCNC(=O)OCC#CI [3-iodo-2-propynyl butylcarbamate (IPBC)]: 98.6 ± 8.1% and 98.5 ± 1.6%.
Turning to `c1ccc(-c2ccc(C(c3ccccc3)n3ccnc3)cc2)cc1` (stereo not given) [Bifonazole] + CCCCNC(=O)OCC#CI [3-iodo-2-propynyl butylcarbamate (IPBC)], the growth yield is, setting by setting: (40 h) 4.92 ± 0.16%; (72 h) 3.25 ± 0.1%.
Turning to `O=C(C1CCCCC1)N1CC(=O)N2CCc3ccccc3C2C1` (stereo not given) [Praziquantel] + CCCCNC(=O)OCC#CI [3-iodo-2-propynyl butylcarbamate (IPBC)], the growth yield by setting is: (40 h) 71 ± 7.5%; (72 h) 87.3 ± 3.8%.
For the compound `O=[N+]([O-])O[C@H]1CO[C@H]2[C@@H]1OC[C@H]2O[N+](=O)[O-]` [Isosorbide dinitrate] + CCCCNC(=O)OCC#CI [3-iodo-2-propynyl butylcarbamate (IPBC)], the growth yield (40 h) is 90.9 ± 7.6% and the growth yield (72 h) is 94.4 ± 5.7%.
For `NS(=O)(=O)c1cc2c(cc1Cl)NC(C(Cl)Cl)NS2(=O)=O` (stereo not given) [Trichlormethiazide] + CCCCNC(=O)OCC#CI [3-iodo-2-propynyl butylcarbamate (IPBC)] the same measures were 97.5 ± 16% and 97.3 ± 12%.
The matching figures for `C[C@@H]1CN([C@H]2CC[C@](C#N)(c3ccc(F)cc3)CC2)CC[C@]1(C(=O)O)c1ccccc1` [Levocabastine hydrochloride] + CCCCNC(=O)OCC#CI [3-iodo-2-propynyl butylcarbamate (IPBC)]: 118 ± 11% and 111 ± 7.3%.
For `CC(C)OC(=O)CCC/C=C\C[C@@H]1[C@@H](CC[C@@H](O)CCc2ccccc2)[C@H](O)C[C@@H]1O` [Latanoprost] + CCCCNC(=O)OCC#CI [3-iodo-2-propynyl butylcarbamate (IPBC)] the same measures were 90.5 ± 1.9% and 93 ± 3.9%.
`CCc1oc2ccccc2c1C(=O)c1cc(Br)c(O)c(Br)c1` [Benzbromarone] + CCCCNC(=O)OCC#CI [3-iodo-2-propynyl butylcarbamate (IPBC)]: the growth yield was 43.68 ± 0.16% (40 h) and 99.3 ± 8.1% (72 h).
For `O=c1oc2ccccc2c(O)c1Cc1c(O)c2ccccc2oc1=O` [Dicumarol] + CCCCNC(=O)OCC#CI [3-iodo-2-propynyl butylcarbamate (IPBC)] the same measures were 92.3 ± 6.5% and 93.2 ± 3%.
For `CC(=O)CC(c1ccccc1)c1c(O)c2ccccc2oc1=O` (stereo not given) [Warfarin] + CCCCNC(=O)OCC#CI [3-iodo-2-propynyl butylcarbamate (IPBC)] the same measures were 88.5 ± 2.1% and 93.03 ± 0.1%.
For `C[C@]12C/C(=C/O)C(=O)C[C@@H]1CC[C@@H]1[C@@H]2CC[C@@]2(C)[C@H]1CC[C@]2(C)O` [Oxymetholone] + CCCCNC(=O)OCC#CI [3-iodo-2-propynyl butylcarbamate (IPBC)] the same measures were 112 ± 14% and 105 ± 9.2%.
With `Oc1ncnc2[nH]ncc12` [Allopurinol] + CCCCNC(=O)OCC#CI [3-iodo-2-propynyl butylcarbamate (IPBC)], the growth yield (40 h) worked out at 93.4 ± 4.8% and the growth yield (72 h) worked out at 94.28 ± 0.32%.
The matching figures for `Cc1cc(N)c2ccccc2[n+]1CCCCCCCCCC[n+]1c(C)cc(N)c2ccccc21` [Dequalinium dichloride] + CCCCNC(=O)OCC#CI [3-iodo-2-propynyl butylcarbamate (IPBC)]: 3.81% and 2.94%.
The matching figures for `COc1ncnc(NS(=O)(=O)c2ccc(N)cc2)c1OC` [Sulfadoxine] + CCCCNC(=O)OCC#CI [3-iodo-2-propynyl butylcarbamate (IPBC)]: 72.6 ± 2.4% and 84.7 ± 2.7%.
`Cc1[nH]cnc1CN1CCc2c(c3ccccc3n2C)C1=O` [Alosetron hydrochloride] + CCCCNC(=O)OCC#CI [3-iodo-2-propynyl butylcarbamate (IPBC)]: the growth yield runs as follows: (40 h) 85.5 ± 1.3%; (72 h) 87.89 ± 0.21%.
With `CC(C)(C)NC[C@@H](O)COc1cccc2c1CCCC2=O` [(+) -Levobunolol hydrochloride] + CCCCNC(=O)OCC#CI [3-iodo-2-propynyl butylcarbamate (IPBC)], the growth yield (40 h) is 97.8 ± 16% and the growth yield (72 h) was found to be 99.1 ± 12%.
For `CN(CCCCCCCCCCN(C)C(=O)Oc1cccc([N+](C)(C)C)c1)C(=O)Oc1cccc([N+](C)(C)C)c1` [Demecarium bromide] + CCCCNC(=O)OCC#CI [3-iodo-2-propynyl butylcarbamate (IPBC)] the same measures were 3.97 ± 0.16% and 2.73%.
The matching figures for `CN(C)C(=O)Oc1cccc([N+](C)(C)C)c1` [Neostigmine bromide] + CCCCNC(=O)OCC#CI [3-iodo-2-propynyl butylcarbamate (IPBC)]: 83.4 ± 1.1% and 92.19 ± 0.52%.
Regarding `CCN(C)C(=O)Oc1cccc([C@H](C)N(C)C)c1` [Rivastigmine] + CCCCNC(=O)OCC#CI [3-iodo-2-propynyl butylcarbamate (IPBC)], the growth yield (40 h) came to 97.1 ± 4% and the growth yield (72 h) is 95.1 ± 3.7%.
For `C=C1c2cccc(O)c2C(=O)C2=C(O)[C@]3(O)C(=O)C(C(N)=O)=C(O)[C@@H](N(C)C)[C@@H]3[C@@H](O)[C@H]12` [Methacycline hydrochloride] + CCCCNC(=O)OCC#CI [3-iodo-2-propynyl butylcarbamate (IPBC)] the same measures were 94.2 ± 1.8% and 93.7 ± 0.94%.
The matching figures for `C[C@]1(Cn2ccnn2)[C@H](C(=O)O)N2C(=O)C[C@H]2S1(=O)=O` [Tazobactam] + CCCCNC(=O)OCC#CI [3-iodo-2-propynyl butylcarbamate (IPBC)]: 84.5 ± 0.95% and 87.15 ± 0.32%.
On to `C#Cc1cccc(Nc2ncnc3cc(OCCOC)c(OCCOC)cc23)c1` [Erlotinib] + CCCCNC(=O)OCC#CI [3-iodo-2-propynyl butylcarbamate (IPBC)], for which the growth yield runs as follows: (40 h) 98.2 ± 11%; (72 h) 99.3 ± 3%.
On to `COc1cc2ncnc(Nc3ccc(F)c(Cl)c3)c2cc1OCCCN1CCOCC1` [Gefitinib] + CCCCNC(=O)OCC#CI [3-iodo-2-propynyl butylcarbamate (IPBC)], for which the growth yield reads like this: (40 h) 16.4 ± 5.2%; (72 h) 10.5 ± 0.63%.
As for `CCCCOc1ccc(OCCCN2CCOCC2)cc1` [Pramoxine hydrochloride] + CCCCNC(=O)OCC#CI [3-iodo-2-propynyl butylcarbamate (IPBC)], the growth yield stood at 80.1 ± 2.2% (40 h) and 94 ± 3.1% (72 h).
